Results on four compounds are retold here after PubChem BioAssay (NCATS).

Test [1] is described as follows: AP1 Signaling Pathway (AID 357; active means well fitted curve in either direction with a large enough effect, not every such curve was filed as active;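 further: ME-180 reporter cells stimulated with EGF at its EC50 level; on the % scale 0 is the no-effect control and ±100 the full control effect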). The procedure, abridged:
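First, ME-180 AP-1-bla cells were cultured overnight at 37 °C in low-serum Opti-MEM. Next, titrated compounds with EC50 EGF were incubated 5 hours. Finally, CCF4 was added for 2.5 hours and the 460/530 nm ratio recorded.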

Test [2] can be described thus: NFAT Signaling Pathway (AID 444; active means well fitted curve in either direction with a large enough effect, not every such curve was filed as active;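 further: carbachol stimulus at about its EC50 of 1 µM final; on the % scale 0 is the no-effect control and ±100 the full control effect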). The conditions noted are these: Jurkat NFAT-bla M1, carbachol, beta-lactamase ratio, 5 h. In outline: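 Read-out: CCF4 FRET ratio (460 nm/530 nm) after 1 h RT dye loading, used for %activity and AC50 from titration series. Cells: Jurkat NFAT-β-lactamase/M1 line, treated with compound plus 1 uM carbachol for 5 h, 37 °C.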
A short description of test [3]: Stat Signaling Pathway (AID 446; active means well fitted curve in either direction with a large enough effect, not every such curve was filed as active;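 further: ME-180 cervical cancer cells given 40 pM IL-6 alongside compound; SIE-controlled beta-lactamase reporter measured as 460/530 nm FRET emission ratio; on the % scale 0 is the no-effect control and ±100 the full control effect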). In outline:
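Screening format detects activators and inhibitors alike: ME-180 SIE-bla cells stimulated at 40 pM IL-6 for 5 hrs with compound, then dual-emission beta-lactamase read at 405 nm excitation.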

Test [4] deals with Glucocorticoid receptor (Homo sapiens) (UniProt P04150). Description: GR-GFP Redistribution (AID 450;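 active means compounds whose dose series gives a full or clear partial fitted curve of increased nuclear translocation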; further: potency means the concentration at half of the fitted maximal effect). The conditions noted are these: U2OS GR-GFP nuclear translocation, laser cytometry, 2 h.
Test [5] shares this target. Description: GR-EFC Redistribution (AID 451; calls by dose curve; further: potency means the concentration at half of the fitted maximal effect). The conditions noted are these: CHO-K1 GR-EFC translocation, beta-gal luminescence, 2 h. In outline: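 Translocation of GR-ED fusion to nuclear EA restores b-gal, read by luminescence after 1 h room-temperature detection. Engineered CHO-K1 biosensor cells, 1,000/well, exposed 2 h at 37 C to titrations up to 46 uM final.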

Test [6] has as its target Mitogen-activated protein kinase 10 (Mus musculus) (UniProt Q61831). The test is described as follows: JNK3 AlphaScreen Assay (AID 530; active means well fitted curve in either direction with a large enough effect, not every such curve was filed as active;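 further: kinase came from lysate of stimulated human HepG2 cells; signal reports phosphorylation of biotinylated GST-cJun 1-79 at Ser73 with 10 µM ATP; on the % scale 0 is the no-effect control and ±100 the full control effect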). The procedure, abridged: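 Room-temperature AlphaScreen kinase assay; pre-activated HepG2 lysate as JNK3 source, biotin-GST-cJun(1-79) substrate, 10 uM ATP, compound 15 min preincubation.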
A general note: Bead proximity is the source of the signal in Alpha formats.

In test [7] the target is 3',5'-cyclic-AMP phosphodiesterase 4B (Homo sapiens) (UniProt Q07343). Description: qHTS Assay for Inhibitors of PDE-IV (AID 607; active means well fitted activation curve with a large enough effect in the main read-out, with a control signal flat, not every such curve was filed as active; further: % of control where 0% means no effect). In outline: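 The readout is membrane depolarisation from a cAMP-sensing CNG channel, detected with a potential dye at ex 535/em 590. Cells were HEK293-derived (endogenous PDE-IV) at 1000 cells/well, titrated up to 22.9 uM final.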
(qHTS replaces the single test concentration by a dilution series.)

Test [8] addresses Guanine nucleotide-binding protein G(i) subunit alpha-1 (Homo sapiens) (UniProt P63096). Description: qHTS Assay for Inhibitors of RGS12 GoLoco Motif Activity (Green Fluorophore) (AID 879).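 Further: 0% = labeled peptide with Gαi1 and full inhibition = labeled peptide alone without protein; negative values mean loss of peptide binding seen as reduced polarization.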 In outline: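 Fluorescence polarization assay: 50 nM Gαi1 with 10 nM FITC-labeled RGS12 GoLoco peptide in 10 mM Tris pH 7.5, 150 mM NaCl, 0.1 mM GDP, 0.05% NP40, 10 min at room temperature with compound.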

Test [9] deals with Pyruvate kinase (Leishmania mexicana) (UniProt Q27686). The test is described as follows: qHTS Validation Assay for Inhibitors of Leishmania Mexicana Pyruvate Kinase (AID 945). Further: potency means the concentration at half of the fitted maximal effect.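 On activity change, negative = inhibition: 0% = DMSO only neutral control wells.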 In outline: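 Luminescent ATP detection (PKLight) after a 1 h room-temperature reaction of 0.2 nM LmPYK E451W mutant with 0.5 mM PEP and 0.1 mM ADP at pH 7.2. Activity is normalized to DMSO-only control wells.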

The target in test [10] is Pyruvate kinase PKM (Homo sapiens) (UniProt P14618). Description: qHTS Assay for Activators of Human Muscle Pyruvate Kinase (AID 954; active means well fitted curve in the direction sought with a large enough effect, not every such curve was filed as active;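 further: 0% = uninhibited enzyme and -100% = no enzyme or full thiadiazolimine inhibition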). The procedure, abridged:
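Reaction: 0.1 nM purified PKM2 with 0.5 mM phosphoenolpyruvate and 0.1 mM ADP, room temperature, 1 h. Readout: luciferase-based ATP luminescence after stop reagent. Activators judged against a 0.3 nM enzyme column.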

The target in test [11] is Alpha-galactosidase A (Homo sapiens) (UniProt P06280). The test is described as follows: Counterscreen for Glucocerebrosidase Inhibitors: qHTS Assay for Human alpha-Galactosidase at pH 4.5 (AID 992). Further: 0% is about no effect. The procedure, abridged: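 Concentration-response curves (0.7 nM to 77 uM final) were modeled with the Hill equation to give AC50. Reactions: 2 nM enzyme, 80 uM fluorogenic alpha-galactoside, pH 4.5 citric acid buffer, 20 min, room temperature.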
Background: A counterscreen serves to expose hits that act by an unwanted route or on another target.

Test [12] has as its target alpha-glucosidase (Oryza sativa, rice) (UniProt Q653V4). Description: Counterscreen for Glucocerebrosidase Inhibitors: qHTS Assay for Rice alpha-Glucosidase at pH 5.0 (AID 997).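 Further: 0% = full activity with enzyme and -100% = basal without enzyme.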 In outline: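 Rice alpha-glucosidase (4 nM final) with 400 uM 4-methylumbelliferyl-alpha-D-glucopyranoside in citrate buffer pH 5.0, 20 min at room temperature, stopped at pH 10; fluorescence 365/440 nm, compounds 0.7 nM–77 uM, AC50 from Hill fits.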

The target in test [13] is Alpha-galactosidase (Coffea arabica) (UniProt Q42656). Description: Counterscreen for Glucocerebrosidase Inhibitors: qHTS Assay for Coffee Bean alpha-Galactosidase at pH 5.9 (AID 998).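 Further: plate controls were uninhibited enzyme for no effect and no-enzyme basal signal for full effect.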 The procedure, abridged: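 Compounds were titrated from 0.7 nM to 77 uM against green coffee bean alpha-galactosidase (2 nM) using 80 uM fluorogenic 4-methylumbelliferyl substrate. After 20 min at room temperature, reactions were stopped at pH 10 and read by fluorescence.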

Test [14] deals with Ubiquitin carboxyl-terminal hydrolase 1 (Homo sapiens) (UniProt O94782). Description: Inhibitors of USP1/UAF1: Pilot qHTS (AID 504865).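 Further: rhodamine fluorescence freed from ubiquitin-rhodamine substrate followed over time; top concentration of the series differs between compounds; on the % scale 0 is the no-effect control and ±100 the full control effect; nearly all actives have a fitted effect of over 35% in size.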 In outline: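 Enzyme-free wells gave the negative control, while test wells held 1nM USP1/UAF1 preincubated with compound for 15 min at room temperature. Ub-Rho at 150nM final started the reaction, and fluorescence at 480/540 nm was recorded kinetically.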

Test [15] has as its target Luciferin 4-monooxygenase (Photinus pyralis) (UniProt P08659). The test is described as follows: Biochemical firefly luciferase enzyme assay for NPC (AID 624030).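 Further: purified P. pyralis luciferase at 10 nM with luciferin and ATP substrate; 0% = DMSO and -100% = full luciferase inhibition by PTC124 control; nearly all actives have a fitted effect of over 70% in size.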 In outline:
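Direct inhibition of firefly luciferase enzyme (10 nM final, 50 mM Tris Acetate) assessed by luminescence within 5 minutes. Percent activity scaled between DMSO and PTC124 positive control, with concentration-effect curves classified by fit quality and response.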

A short description of test [16]: qHTS profiling for inhibitors of Plasmodium falciparum proliferation (AID 504749).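 Further: 0% = DMSO vehicle and full inhibition = artemisinin control; nearly all actives have a fitted effect of over 60% in size.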 The conditions noted are these: P. falciparum in erythrocytes, SYBR Green DNA, 72 h, at 28.7 µM (top of the series). In outline: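 Three-day growth assay of blood-stage parasites in erythrocytes (0.3% parasitemia, 2.5% hematocrit) at 37 C, 5% CO2, quantified by SYBR Green DNA staining after overnight detergent lysis.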

Each structure is given as a SMILES string. Where “and” joins values, the source holds several entries; their conditions need not be identical. Equal values may be shown once. Values without a mark were called inactive. Records with an inconclusive call do not appear. Calls of active or inactive are those of the source. Unless noted, the call rests on the fitted dose curve; in most records, active means well fitted curve in the direction sought with a large enough effect; inconclusive means small, poorly fitted or top-dose-only effect, or another doubt; inactive means no such curve, though single readings can be large; an effect the other way counts as inactive or inconclusive.

Chain of Glucocorticoid receptor (Homo sapiens) (P04150 whole entry, looked up, the tested form may be a part): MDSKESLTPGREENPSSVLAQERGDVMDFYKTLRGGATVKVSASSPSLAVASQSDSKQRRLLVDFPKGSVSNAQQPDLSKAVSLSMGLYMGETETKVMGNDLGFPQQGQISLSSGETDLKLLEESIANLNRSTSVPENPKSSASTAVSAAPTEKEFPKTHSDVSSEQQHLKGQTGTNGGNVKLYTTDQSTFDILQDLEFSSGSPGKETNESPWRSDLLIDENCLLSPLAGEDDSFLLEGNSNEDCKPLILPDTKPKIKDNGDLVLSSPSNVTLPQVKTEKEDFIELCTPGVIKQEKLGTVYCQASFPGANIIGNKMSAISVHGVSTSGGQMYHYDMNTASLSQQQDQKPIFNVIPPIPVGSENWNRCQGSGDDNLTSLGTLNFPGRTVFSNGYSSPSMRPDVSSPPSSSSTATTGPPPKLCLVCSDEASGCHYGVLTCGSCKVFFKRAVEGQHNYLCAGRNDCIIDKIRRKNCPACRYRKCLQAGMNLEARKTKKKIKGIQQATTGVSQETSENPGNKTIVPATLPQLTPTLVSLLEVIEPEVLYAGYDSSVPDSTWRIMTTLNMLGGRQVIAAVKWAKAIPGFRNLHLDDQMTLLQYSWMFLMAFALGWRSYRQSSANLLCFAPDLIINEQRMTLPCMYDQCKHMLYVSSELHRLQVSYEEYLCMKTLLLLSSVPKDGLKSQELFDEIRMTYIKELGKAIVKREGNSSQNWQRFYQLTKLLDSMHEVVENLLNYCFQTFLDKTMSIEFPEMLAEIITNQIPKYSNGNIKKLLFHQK
Chain of Pyruvate kinase PKM (Homo sapiens) (P14618 whole entry, looked up): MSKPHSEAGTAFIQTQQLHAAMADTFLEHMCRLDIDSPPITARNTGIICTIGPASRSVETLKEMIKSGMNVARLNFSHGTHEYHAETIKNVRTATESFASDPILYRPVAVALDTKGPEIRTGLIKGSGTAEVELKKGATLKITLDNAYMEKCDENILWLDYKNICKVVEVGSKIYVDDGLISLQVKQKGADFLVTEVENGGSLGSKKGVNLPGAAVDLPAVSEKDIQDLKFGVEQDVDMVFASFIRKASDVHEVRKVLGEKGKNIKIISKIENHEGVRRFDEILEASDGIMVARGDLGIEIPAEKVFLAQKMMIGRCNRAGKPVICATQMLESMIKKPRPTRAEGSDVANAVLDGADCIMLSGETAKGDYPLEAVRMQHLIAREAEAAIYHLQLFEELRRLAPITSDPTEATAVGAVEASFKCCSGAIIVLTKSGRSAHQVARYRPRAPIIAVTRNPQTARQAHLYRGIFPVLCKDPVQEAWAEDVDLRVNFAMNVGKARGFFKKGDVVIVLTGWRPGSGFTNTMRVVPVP
Chain of Pyruvate kinase (Leishmania mexicana) (Q27686 2-499 E452W): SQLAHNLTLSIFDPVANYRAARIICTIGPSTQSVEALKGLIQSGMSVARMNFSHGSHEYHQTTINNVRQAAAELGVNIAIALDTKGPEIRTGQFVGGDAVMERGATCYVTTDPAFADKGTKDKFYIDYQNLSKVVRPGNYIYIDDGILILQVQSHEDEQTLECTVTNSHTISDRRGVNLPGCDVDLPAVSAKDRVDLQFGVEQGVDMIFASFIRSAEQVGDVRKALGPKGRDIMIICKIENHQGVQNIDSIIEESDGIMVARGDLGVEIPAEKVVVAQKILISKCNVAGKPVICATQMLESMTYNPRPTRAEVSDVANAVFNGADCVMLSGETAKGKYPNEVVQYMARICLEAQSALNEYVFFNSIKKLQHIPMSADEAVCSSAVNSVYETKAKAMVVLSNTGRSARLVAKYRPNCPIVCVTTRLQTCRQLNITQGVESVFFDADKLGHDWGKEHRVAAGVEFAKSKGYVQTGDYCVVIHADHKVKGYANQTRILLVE
Chain of Alpha-galactosidase A (Homo sapiens) (P06280 whole entry, looked up): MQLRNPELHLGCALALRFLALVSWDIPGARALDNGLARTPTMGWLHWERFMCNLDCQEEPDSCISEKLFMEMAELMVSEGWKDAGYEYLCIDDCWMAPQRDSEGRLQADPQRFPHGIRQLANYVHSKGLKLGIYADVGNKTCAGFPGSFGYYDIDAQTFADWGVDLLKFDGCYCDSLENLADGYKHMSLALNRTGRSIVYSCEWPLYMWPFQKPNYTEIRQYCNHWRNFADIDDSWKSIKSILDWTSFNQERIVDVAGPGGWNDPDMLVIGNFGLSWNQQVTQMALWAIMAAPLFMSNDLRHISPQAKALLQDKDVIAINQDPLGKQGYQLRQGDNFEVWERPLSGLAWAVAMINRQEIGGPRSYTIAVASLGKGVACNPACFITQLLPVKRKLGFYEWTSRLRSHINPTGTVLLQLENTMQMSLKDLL
Chain of Alpha-galactosidase (Coffea arabica) (Q42656 whole entry, looked up): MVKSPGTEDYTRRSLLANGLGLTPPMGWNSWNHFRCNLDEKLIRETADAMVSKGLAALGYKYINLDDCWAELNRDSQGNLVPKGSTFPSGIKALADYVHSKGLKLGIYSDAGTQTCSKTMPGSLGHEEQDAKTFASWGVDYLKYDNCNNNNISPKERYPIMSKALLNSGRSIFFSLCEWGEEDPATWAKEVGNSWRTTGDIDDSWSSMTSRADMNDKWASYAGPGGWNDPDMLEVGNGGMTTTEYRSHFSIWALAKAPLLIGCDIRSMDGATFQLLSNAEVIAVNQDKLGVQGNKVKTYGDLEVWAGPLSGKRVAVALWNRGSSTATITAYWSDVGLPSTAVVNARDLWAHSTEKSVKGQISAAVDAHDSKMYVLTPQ
Chain of Guanine nucleotide-binding protein G(i) subunit alpha-1 (Homo sapiens) (P63096 whole entry, looked up): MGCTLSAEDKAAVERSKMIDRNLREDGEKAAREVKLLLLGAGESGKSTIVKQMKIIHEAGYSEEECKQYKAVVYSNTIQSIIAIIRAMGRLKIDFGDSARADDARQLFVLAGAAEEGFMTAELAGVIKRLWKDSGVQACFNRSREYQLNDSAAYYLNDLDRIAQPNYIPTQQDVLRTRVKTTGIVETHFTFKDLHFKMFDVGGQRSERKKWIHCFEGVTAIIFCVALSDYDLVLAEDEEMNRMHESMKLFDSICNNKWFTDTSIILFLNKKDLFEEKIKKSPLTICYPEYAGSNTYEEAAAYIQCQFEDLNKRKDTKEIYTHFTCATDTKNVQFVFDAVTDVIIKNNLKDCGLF
Chain of 3',5'-cyclic-AMP phosphodiesterase 4B (Homo sapiens) (Q07343 whole entry, looked up): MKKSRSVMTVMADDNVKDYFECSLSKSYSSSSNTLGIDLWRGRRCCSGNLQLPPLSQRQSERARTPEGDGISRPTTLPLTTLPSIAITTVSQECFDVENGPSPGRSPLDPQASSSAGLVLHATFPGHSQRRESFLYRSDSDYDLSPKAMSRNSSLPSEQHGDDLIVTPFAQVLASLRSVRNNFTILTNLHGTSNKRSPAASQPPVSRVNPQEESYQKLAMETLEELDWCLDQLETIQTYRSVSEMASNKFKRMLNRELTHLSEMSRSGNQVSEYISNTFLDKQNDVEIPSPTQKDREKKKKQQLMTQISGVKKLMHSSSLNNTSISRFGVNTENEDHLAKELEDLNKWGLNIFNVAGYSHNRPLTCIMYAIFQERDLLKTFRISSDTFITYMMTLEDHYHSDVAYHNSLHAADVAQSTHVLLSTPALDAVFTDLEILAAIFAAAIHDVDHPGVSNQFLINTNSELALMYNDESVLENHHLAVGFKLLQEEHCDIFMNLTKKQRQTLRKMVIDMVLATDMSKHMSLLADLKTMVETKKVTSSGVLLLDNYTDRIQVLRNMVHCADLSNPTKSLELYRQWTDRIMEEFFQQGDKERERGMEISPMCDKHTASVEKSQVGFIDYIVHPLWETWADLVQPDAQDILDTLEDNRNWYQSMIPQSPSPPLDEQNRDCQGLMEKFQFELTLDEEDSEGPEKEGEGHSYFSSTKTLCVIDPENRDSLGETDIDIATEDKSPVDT
Chain of Luciferin 4-monooxygenase (Photinus pyralis) (P08659 whole entry, looked up): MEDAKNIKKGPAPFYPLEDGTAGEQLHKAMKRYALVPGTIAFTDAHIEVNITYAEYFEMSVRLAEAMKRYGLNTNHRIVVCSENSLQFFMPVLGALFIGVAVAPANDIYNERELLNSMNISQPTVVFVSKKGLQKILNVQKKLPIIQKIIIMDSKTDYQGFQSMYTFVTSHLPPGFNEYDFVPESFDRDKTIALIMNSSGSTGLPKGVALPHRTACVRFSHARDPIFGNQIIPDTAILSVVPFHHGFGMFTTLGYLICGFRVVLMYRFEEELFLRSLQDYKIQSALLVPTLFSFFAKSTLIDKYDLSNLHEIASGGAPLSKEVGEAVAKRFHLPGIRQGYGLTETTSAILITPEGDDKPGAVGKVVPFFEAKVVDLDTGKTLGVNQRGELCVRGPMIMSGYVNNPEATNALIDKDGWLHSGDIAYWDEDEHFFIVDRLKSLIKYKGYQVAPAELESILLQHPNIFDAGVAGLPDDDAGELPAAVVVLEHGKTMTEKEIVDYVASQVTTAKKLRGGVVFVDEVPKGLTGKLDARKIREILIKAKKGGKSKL

For the compound `C#CCN(C)C(C)Cc1ccccc1` (stereo not drawn), the compound was classed as inactive in test [1] and in test [3]. Also, the activity change, negative = inhibition in test [2] (at 17.2 µM (top of the series)) was -4.45%. Further, in [4], the Potency is more than 20.6 µM.
Take `NNCc1cccc(O)c1`: the outcome in [1], in [3], in test [6], in test [8], in [10] and in test [11] was inactive. The outcome in test [12] and in [13] was inactive. In addition, the activity change, negative = inhibition in [2] (at 38 µM (top of the series)) was -15.7%. The Potency in [4] is more than 46 µM; in [5], more than 46 µM; in [9] it was 10 µM (active). For the same compound, the Potency entry in [7] was “inactive”.
For the compound `CC(C)(O)C1C2OC(=O)C1[C@]1(O)C[C@H]3O[C@]34C(=O)O[C@H]2[C@]14C` (stereo partly drawn) (tested in a mixture with another compound), the Potency result in test [14] and in [15] was “inactive” throughout. In addition, the activity, negative = inhibition in [16] (parasite line A) is 14%; in test [16] (parasite line B), -0.69%.
`C[C@H]1OC[C@@H](C[N+](C)(C)C)O1`: the compound was classed as inactive in test [1], in test [3], in [6], in test [8], in [10] and in test [11]. The call in test [12] and in test [13] was inactive. The activity change, negative = inhibition in test [2] (at 17.2 µM (top of the series)) is 147% [activator] (active). For the same compound, the Potency in test [4] was > 46 µM and > 20.6 µM; in [5] it was more than 46 µM. Further, the Potency entry in [9] is “inactive”.
